HIF-2a inh – blocks HIF-2a reporter activity | AID 624352 | 360,000 tested, 0.72% active | 786-0 RCC cells HIF-2a reporter, luciferase luminescence, overnight | inhibition, % at 18.8 µM;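 active = inhibition of the luminescence signal of 40% or more relative to plate controls, in a single-dose primary screen at 18.75 µM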
Shn3 3UTR inh – Schnurri-3 reporter inhibition in Clone20 osteoblasts. Clone20 osteoblast Shn3 3'UTR firefly luciferase, 24 h. inhibition, % at 12.5 µM. 360,000 tested, 0.52% active;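 active = mean inhibition of at least 75% with every replicate also reaching 75%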;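 note: 0% = median of neutral control wells and 100% = pilot-screen positive control compound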
KKLEB cytotox – counter-screen for CF NF-kB inhibitors: cytotoxicity | KKLEB CF airway cells viability, ATPlite luminescence, overnight; hits give low values; cells stimulated with P. aeruginosa culture filtrate | activity change (cytotoxicity), % at 5 µM | 360,000 tested, 0.36% active | AID 602141;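 active = corrected activity change at or below -50% at 5 µM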
Peg3 prom inh – inhibitors of Peg3 promoter. AID 588405. inhibition, % at 20 µM. 360,000 tested, 1.7% active. HeLa PEG-Prom luciferase reporter, luminescence, overnight;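 active = inhibition of at least 50% at 20 µM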
LMP1 NFkB inh – inhibitors of Epstein-Barr LMP1-induced NF-kappaB reporter | inhibition, % at 12.5 µM | LMP1-induced NF-kappaB luciferase reporter cells, luminescence | 350,000 tested, 0.69% active; in the data active = inhibition above about 41%;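 note: 0% = neutral control wells and 100% = reference inhibitor control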
CF NFkB inh – blocks PAF-induced NF-kB reporter in cystic fibrosis cells | KKLEB NF-kB-GFP reporter, GFP fluorescence overnight | 360,000 tested, 0.86% active | inhibition, % at 5 µM | AID 588850;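 active = at least 50% inhibition at 5 µM, scaled per plate between neutral and stimulator controls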;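 note: PAF is a Pseudomonas aeruginosa culture filtrate used as stimulus; plate controls were PAF-stimulated DMSO wells for no effect and unstimulated DMSO wells for full effect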
* hit, by the source's call; . = not tested or not shown. In the library only some 2.9% were active in any assay of this set; here they are far more common.

SMILES | HIF-2a inh | Shn3 3UTR inh | KKLEB cytotox | Peg3 prom inh | LMP1 NFkB inh | CF NFkB inh
CSc1ncc(C(=O)Nc2cccc(C)c2C)c(C)n1 | -11 | -19 | -2 | -9 | -3 | -2
Cc1cc(O)c(-c2cc(C(=O)Nc3ccc(S(=O)(=O)N4CCOCC4)cc3)[nH]n2)cc1C | -4 | 30 | 9 | 60* | 0 | 5
COc1ccccc1NC(=O)c1oc2ccccc2c1NC(=O)c1cc(OC)c(OC)c(OC)c1 | 17 | 28 | -58* | 30 | 18 | 56*
COc1cc(C2c3cc4c(cc3C(OC3OC5COC(c6cccs6)OC5C(O)C3O)C3COC(=O)C23)OCO4)cc(OC)c1O (stereo unspecified) | 7 | 94* | 10 | 21 | 75* | 33
COc1ccc(C(=O)Oc2c(C)occc2=O)cc1OC | 16 | 11 | -16 | 16 | 2 | 20
Cc1ccc(CC2C(=O)N(c3cc(C)ccc3C)C(=O)C2C)cc1 (stereo unspecified) | 25 | 8 | 2 | 10 | -1 | 17
O=C1OCC(CO)(CO)N=C1NNc1ccc(Cl)c(Cl)c1 | -49 | -18 | -8 | -6 | -15 | 13
O=C(COC(=O)c1cccc([N+](=O)[O-])c1)Nc1ccc(Cl)cn1 | -5 | -21 | -1 | 1 | -10 | 10
C#CCN(C[C@@H]1[C@@H](OC(=O)NC2CC2)[C@@H](OC(=O)NC2CC2)CN(C(=O)OC(C)C)N1C(=O)OC(C)C)S(=O)(=O)c1ccc(C)cc1 | 20 | -9 | 8 | -30 | -23 | 14
FC(F)(F)c1cc(CCN2CCNC[C@@H]2CC2CCCCC2)cc(C(F)(F)F)c1 | 5 | 3 | -22 | 96* | -7 | 20
O=c1[nH]c(=O)n(Cc2ccco2)c2c1C(C(F)(F)F)(C(F)(F)F)N=C(CCC1CCCCC1)N2 | 18 | 41 | -19 | 44 | -1 | 21
CCN1C(=O)/C(=C2\C=Cc3cc(C)ccc3N2CC)OC1=S | -60 | -19 | 1 | -44 | 5 | -1
O=C(Nc1ccccc1N1CCOCC1)c1ccc2c(c1)OCCO2 | -7 | -8 | 12 | -7 | 3 | -30
CCC(C)(C)NC(=O)C(c1ccc(F)cc1)N(Cc1ccc(OC)cc1)C(=O)c1cnccn1 (stereo unspecified) | -125 | -29 | 6 | -76 | -14 | -3
Cc1ccc(NS(=O)(=O)c2cc(NC(=O)c3ccc4c(c3)NC(=O)CS4)ccc2Cl)c(C)c1 | 34 | 14 | 7 | 52* | 7 | -16
COc1ccc2cc3cc(C(=O)NCCN4CCN(c5ccccc5F)CC4)oc3nc2c1 | -2 | 10 | -9 | 44 | 21 | -9
CCOc1cccc2sc(N(CCCN(C)C)C(=O)c3ccc(C(=O)c4ccccc4)cc3)nc12 | -6 | 6 | -12 | 30 | -11 | 28
COc1cccc(/C=C2\SC(=S)N(CCCC(=O)N(CCO)c3ccccc3)C2=O)c1 | 86* | -10 | 1 | 79* | 19 | 13
O=C(c1ccc(CSc2ccc(Cl)cc2)cc1)N1CCCC1 | -165 | -39 | -6 | -161 | -10 | 10
CC(NC(=O)CSc1ccc(S(=O)(=O)N2CCOCC2)cn1)c1ccc(Cl)cc1Cl (stereo unspecified) | 7 | -8 | 20 | 13 | -49 | 3
COc1ccc(C(=O)C(CCC(CNC(C)(C)C)C(=O)c2ccc(OC)cc2)CNC(C)(C)C)cc1 (stereo unspecified) | 45* | 5 | -27 | 105* | 9 | 42
OC(c1cccs1)(c1cccs1)C1C[N+]2(CF)CCC1CC2 (stereo unspecified) | 1 | 2 | -9 | -1 | 0 | 14
CC(=O)Nc1ccc(-c2ccnc3c2CC(C)(C(=O)Nc2cccc(Oc4ccccc4)c2)O3)cc1 (stereo unspecified) | 26 | 22 | -13 | 8 | . | 22
CCCCC(=O)NC(c1cccs1)c1cc(Cl)c2cccnc2c1O (stereo unspecified) | 7 | 24 | -15 | 51* | 6 | 4
CC(C)[C@H](N[C@@H](C)c1ccccc1)c1c(O)ccc2ccccc12 | 11 | 13 | 4 | 2 | 66* | 7
O=C(CSc1nnc(-c2cccs2)n1-c1cccc(Cl)c1)c1cccc2c1OCCO2 | -5 | -1 | 7 | 8 | 2 | -3
COc1ccc(OCC(=O)NC(=S)Nc2ccccc2F)cc1 | -69 | 1 | 14 | -40 | 6 | 2
CCN(Cc1ccccc1)S(=O)(=O)c1ccc(C(=O)N(CCCN(C)C)c2nc3cc(C)cc(C)c3s2)cc1 | -1 | 2 | -26 | 100* | -7 | 40
O=c1c2ccccc2oc2ccc(C#CC3(O)CCCCC3)cc12 | -2 | 2 | -57* | 37 | -12 | -28
